The source of these data is PubChem BioAssay AID393 (SGCOxCompounds, 2006).

SMILES strings stand for the structures. Calls of active or inactive are those of the source. How the calls were made is not given here.

The assay deals with Serine/threonine-protein kinase pim-1 (Homo sapiens) (UniProt P11309). The assay is described as follows: compound-induced PIM1 thermal stabilization – biophysical, human, melting temperature shift (AID 393). As to conditions: Thermal shift assay, at 10 µM, hits give high values; protein 2 µM, buffer 10 mM Na Citrate, pH 6.5, NaCl 150 mM unless noted.
Sequence of Serine/threonine-protein kinase pim-1 (Homo sapiens) (P11309 whole entry, looked up): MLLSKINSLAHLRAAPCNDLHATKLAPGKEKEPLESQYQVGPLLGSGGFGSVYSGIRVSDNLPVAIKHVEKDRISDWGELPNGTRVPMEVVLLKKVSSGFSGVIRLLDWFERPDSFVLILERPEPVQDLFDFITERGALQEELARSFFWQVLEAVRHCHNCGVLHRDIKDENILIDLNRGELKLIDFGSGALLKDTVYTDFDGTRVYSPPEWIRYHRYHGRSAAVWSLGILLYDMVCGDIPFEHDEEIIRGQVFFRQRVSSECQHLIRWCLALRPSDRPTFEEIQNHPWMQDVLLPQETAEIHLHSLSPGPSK
On to `CCn1cnc2c(Nc3cccc(Cl)c3)nc(N[C@@H]3CCCC[C@@H]3N)nc21`, for which the Tm shift is 5.8 Celsius (active). With `O=C1NC(=O)c2c1c1c3ccccc3n3c1c1c2c2ccccc2n1[C@@H]1CCC3O1`, the Tm shift is 12.7 Celsius [protein 2 µM, buffer 10 mM PIPES, pH 6.5, NaCl 150 mM] (active).

Regarding `Cc1c2ccncc2c(C)c2c1[nH]c1ccccc12`, the Tm shift is 8.6 Celsius (active). Then `N#C/C(=C1\Nc2ccccc2S1)c1ccnc(NCCc2cccnc2)n1`, with 10.3 Celsius (active); and `O=C1Nc2ccccc2/C1=C\c1cnc[nH]1`, with 3.92 Celsius [protein 3 µM, buffer 10 mM HEPES] (active).
